# Assay outcomes from PubChem.
# BLM inh: qHTS Assay for Inhibitors of Bloom's syndrome helicase (BLM); 350,000 compounds, 0.2% hits; RecQ-like DNA helicase BLM (Homo sapiens), P54132; recombinant BLM DNA unwinding, fluorescence dequenching; Potency, µM (doses to about 56.1 µM), for the others: at the highest dose activity change, negative = inhibition, usual class: inhibitors;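 further: plate controls were vehicle for no effect and no enzyme for full effect; nearly all actives have a fitted effect of over 35% in size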
# L3MBTL1 block: qHTS Assay for the Inhibitors of L3MBTL1 | AlphaScreen L3MBTL1–H3K9me1 peptide binding | Potency, µM (top dose mostly 57.1 µM), without a hit: at the top dose activity, negative = inhibition, usual class: inhibitors | 230,000 compounds, 0.66% hits; further: on the % scale 0 is the no-effect control and ±100 the full control effect; nearly all actives have a fitted effect of over 60% in size
#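 AlphaScreen assay: L3MBTL1 (50 nM final) was preincubated 30 min at room temperature with biotinylated H3(1-15)K9me1 peptide (75 nM final), then 30 min with library compounds; streptavidin donor and nickel chelate acceptor beads (10 ug/mL final) added, 30 min dark.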
# APE1 inh-1: qHTS Assay for Inhibitors of the Human Apurinic/apyrimidinic Endonuclease 1 (APE1); DNA repair nuclease/redox regulator APEX1 (Homo sapiens), P27695; recombinant APE1, TAMRA/BHQ-2 abasic DNA cleavage fluorescence; Potency, µM (series often up to 65.8 µM), inactives show top-dose activity change, negative = inhibition, most hits filed as inhibitors; 350,000 compounds, 0.35% hits; AID 2517, 2012;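 further: plate controls were vehicle for no effect and reference inhibitor for full effect; nearly all actives have a fitted effect of over 55% in size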
#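 Enzyme (0.75 nM final) and test compound are incubated 15 min at room temperature before adding 50 nM quenched THF abasic-site duplex. Cleavage dequenches TAMRA, followed at 525/598 nm over three reads one minute apart.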
# WRN helicase inh: qHTS for Inhibitors of WRN Helicase. Bifunctional 3'-5' exonuclease/ATP-dependent helicase WRN (Homo sapiens), Q14191. AID 651768, 2012. Potency, µM (top dose mostly 114 µM), inactives show top-dose activity change, negative = inhibition, hits mostly inhibitors. WRN helicase unwinding, fluorescent forked duplex, kinetic. 360,000 compounds, 0.46% hits; further: on the % scale 0 is the no-effect control and ±100 the full control effect; nearly all actives have a fitted effect of over 55% in size
#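 Kinetic red-fluorescence monitoring (525/598 nm) tracks WRN helicase activity after 100 nM fluorophore-quencher forked duplex and 2 mM ATP are added to 20 nM enzyme pretreated 15 min at room temperature with compound.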
# RECQ1 inh-1: qHTS Assay for Inhibitors of RecQ-Like Dna Helicase 1 (RECQ1); ATP-dependent DNA helicase Q1 (Homo sapiens), P46063; RECQ1 DNA unwinding, red fluorescence kinetic read; Potency, µM (titrated, usually from 57.3 µM), inactives show top-dose activity, negative = inhibition, usual class: inhibitors; 240,000 compounds, 0.54% hits;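 further: plate controls were vehicle for no effect and no enzyme for full effect; nearly all actives have a fitted effect of over 30% in size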
# Target sequence (P46063 whole entry, looked up): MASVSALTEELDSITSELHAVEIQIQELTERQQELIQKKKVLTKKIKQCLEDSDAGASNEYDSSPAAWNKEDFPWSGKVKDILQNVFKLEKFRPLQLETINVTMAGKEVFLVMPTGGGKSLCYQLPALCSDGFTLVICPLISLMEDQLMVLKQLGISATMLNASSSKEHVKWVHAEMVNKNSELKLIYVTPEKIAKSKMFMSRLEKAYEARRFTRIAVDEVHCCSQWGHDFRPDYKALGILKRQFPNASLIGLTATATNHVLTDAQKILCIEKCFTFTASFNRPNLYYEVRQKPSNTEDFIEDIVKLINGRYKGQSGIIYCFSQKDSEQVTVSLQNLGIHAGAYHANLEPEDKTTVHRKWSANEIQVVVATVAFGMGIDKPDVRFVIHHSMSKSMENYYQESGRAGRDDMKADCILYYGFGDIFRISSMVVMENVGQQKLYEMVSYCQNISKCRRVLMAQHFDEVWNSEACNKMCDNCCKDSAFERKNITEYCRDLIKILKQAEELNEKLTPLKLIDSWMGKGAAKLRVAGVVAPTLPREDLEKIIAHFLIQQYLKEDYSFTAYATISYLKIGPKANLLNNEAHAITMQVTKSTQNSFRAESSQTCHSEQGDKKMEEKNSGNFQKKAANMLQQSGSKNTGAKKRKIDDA
#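 RECQ1T1 50 nM; forked duplex (20 bp + 30-nt ss tails) 200 nM, ATP 2 mM final; pH 8.0, 2 mM MgCl2, 2.5 ug/ml poly(dI-dC); 15 min compound preincubation; discontinuous kinetic read over 2 h at RT.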
# FEN1 inh-1: qHTS Assay for the Inhibitors of Human Flap endonuclease 1 (FEN1). P39748. 390,000 compounds, 0.35% hits. Recombinant FEN1 flap cleavage, fluorescence, 15 min. AID 588795, 2011. Potency, µM (highest dose often 114 µM), for inactives: top-dose activity change, negative = inhibition, usual class: inhibitors; further: on the % scale 0 is the no-effect control and ±100 the full control effect; nearly all actives have a fitted effect of over 65% in size
#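 FEN1 at 10 nM preincubated with compounds 15 min at room temperature, then flap DNA substrate added at 50 nM final. Signal read at 0 and 15 min; concentration-response fitted with four-parameter Hill equation.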
# DNA dye displace: Counterscreen for APE1 Inhibitors: Fluorescent Dye Displacement Assay; Potency, µM (titrated, usually from 28.5 µM), for inactives: at the top dose activity change, negative = inhibition, hits mostly inhibitors; shares compounds with APE1 inh-1; DNA fluorescent dye displacement counterscreen, fluorescence; 480 compounds, 7% hits;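 further: loss of thiazole orange fluorescence as the dye is displaced from duplex DNA; 0% = ThO with dsDNA and no compound and -100% = ThO without dsDNA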
# Endo IV inh: Counterscreen for APE1 Inhibitors: qHTS Assay for Inhibitors of Endonuclease IV. AID 2565, 2010. Potency, µM (top dose mostly 27.1 µM), for the others: top-dose activity change, negative = inhibition, usual class: inhibitors. shares compounds with APE1 inh-1. E. coli Endo IV, fluorogenic AP-site DNA cleavage. 560 compounds, 4% hits;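 further: plate controls were uninhibited enzyme wells for no effect and no enzyme buffer wells for full effect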
# APE1 inh-2: Confirmation qHTS Assay for Inhibitors of the Human Apurinic/apyrimidinic Endonuclease 1 (APE1). 750 compounds, 44% hits. AID 2572, 2010. Potency, µM (highest dose often 57.1 µM), without a hit: top-dose activity change, negative = inhibition, actives largely listed as inhibitors. shares compounds with APE1 inh-1. purified APE1, fluorogenic abasic-site DNA cleavage; further: on the % scale 0 is the no-effect control and ±100 the full control effect; nearly all actives have a fitted effect of over 30% in size
# APE1 FP inh: qHTS FP-Based Assay for Inhibitors of the Human Apurinic/apyrimidinic Endonuclease 1 (APE1); shares compounds with APE1 inh-1; APE1 binding to TAMRA-labelled double-stranded DNA, fluorescence polarization displacement; Potency, µM (top dose mostly 28.5 µM), without a hit: at the top dose activity, negative = inhibition, actives largely listed as inhibitors; 480 compounds, 7% hits; AID 2573, 2010; further: on the % scale 0 is the no-effect control and ±100 the full control effect
# RECQ1 inh-2: Confirmation qHTS Assay for Inhibitors of RecQ-Like Dna Helicase 1 (RECQ1) - Round 2 Cherry Picks | shares compounds with RECQ1 inh-1 | Potency, µM (series often up to 119 µM), inactives show top-dose activity, negative = inhibition, most hits filed as inhibitors | 1,100 compounds, 15% hits | AID 504841, 2011 | recombinant RECQ1 DNA unwinding, red fluorescence; further: on the % scale 0 is the no-effect control and ±100 the full control effect; nearly all actives have a fitted effect of over 50% in size
# FEN1 inh-2: qHTS Assay for the Inhibitors of FEN1: Confirmatory Assay for Cherry-picked Compounds | 880 compounds, 79% hits | shares compounds with FEN1 inh-1 | Potency, µM, hits mostly inhibitors | AID 720498, 2013 | FEN1 flap cleavage, TAMRA/BHQ2 fluorogenic DNA substrate; further: nearly all actives have a fitted effect of over 60% in size
# * marks the source's active call; other numbers are inactive results; i = inactive; ? = inconclusive; nt = no result given; [ ] = remark or other dose. Only some compounds are listed: those with a hit (about 1% of all), similar ones and a draw of the others. The call rests on the fitted dose curve; in most records, active means well fitted curve in the direction sought with a large enough effect; inconclusive means small, poorly fitted or top-dose-only effect, or another doubt; inactive means no such curve, though single readings can be large; an effect the other way counts as inactive or inconclusive. Potency means the concentration at half of the fitted maximal effect.
SMILES,BLM inh,L3MBTL1 block,APE1 inh-1,WRN helicase inh,RECQ1 inh-1,FEN1 inh-1,APE1 inh-2,FEN1 inh-2,others
COc1ccc(OC)c(-c2csc(N(Cc3ccco3)C(=O)c3ccco3)n2)c1,-16%,nt,?,?,-7%,-15%,?,nt,DNA dye displace=-11%;Endo IV inh=?;APE1 FP inh=-3%
NS(=O)(=O)c1ccc(N/N=C/c2ccc(O)c(O)c2O)c([N+](=O)[O-])c1,16µM*,2.8µM*,2µM*,?,3.2µM*,10µM*,5.6µM*,15*,DNA dye displace=13µM*;Endo IV inh=23%;APE1 FP inh=-9%
Cc1cc[n+](-c2[nH]c(=O)sc2/C=N/N=C(\[O-])c2ccccc2)cc1,-1%,?,14%,?,-3%,-32%,40µM*,67*,
Cc1nc(N)sc1-c1csc(Nc2ncccn2)n1,-20%,2%,?,-25%,-5%,?,?,nt,
COC(=O)CCCC1=CC2=CC(=O)C(C)(OC(=O)c3cccs3)C(=O)C2=CO1 (stereo not given),-10%,nt,?,nt,?,nt,nt,nt,RECQ1 inh-2=?
Nc1nc(Cl)nc2c1ncn2[C@@H]1O[C@H](CO)[C@H](O)[C@H]1O,nt,nt,-3%,nt,-6%,nt,-28%,nt,Endo IV inh=-6%[57.1 µM]
O=C(CSc1nnc(-c2cccc(S(=O)(=O)N3CCCC3)c2)n1-c1ccccc1)Nc1ccc(C(=O)O)cc1,?,nt,-2%,50µM*,-13%,?,?,76*,
